From PubChem BioAssay
Active and inactive are the calls of the source. No rule for the calls is given here.

Each compound was assayed against Pantothenate synthetase (Mycobacterium tuberculosis (strain ATCC 25618 / H37Rv)) (UniProt P9WIL5) (assay: Recombinant Mtb pantothenate synthetase (PanC) inhibitors, coupled enzyme, confirmatory (AID 375;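 also: 0% = full reaction with vehicle and 100% = no enzyme background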)). Details: coupled enzyme assay; at 10 µM, stronger effect = higher value.
Pantothenate synthetase (Mycobacterium tuberculosis (strain ATCC 25618 / H37Rv)), sequence (P9WIL5 whole entry, looked up): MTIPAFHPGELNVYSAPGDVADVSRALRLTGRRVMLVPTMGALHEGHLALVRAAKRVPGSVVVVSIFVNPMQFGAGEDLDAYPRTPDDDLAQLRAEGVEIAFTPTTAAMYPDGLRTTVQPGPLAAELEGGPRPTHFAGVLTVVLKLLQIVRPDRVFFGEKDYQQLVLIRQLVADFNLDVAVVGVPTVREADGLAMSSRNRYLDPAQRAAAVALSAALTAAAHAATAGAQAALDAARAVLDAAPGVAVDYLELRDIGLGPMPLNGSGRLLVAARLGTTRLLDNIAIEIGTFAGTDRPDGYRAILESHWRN

SMILES | inhibition
C(=C\c1ccccc1)/CSc1nnc(-c2ccccn2)n1Cc1ccco1 | 5% (inactive)
CC(C(=O)Oc1ccc2c(c1)OCO2)N1C(=O)c2ccccc2C1=O (stereo not given) | 5% (inactive)
COCCn1c(SCC(=O)N(C(C)C)C(C)C)nnc1-c1cc2ccccc2cc1O | 0% (inactive)
CCc1nnc(SCc2cn3c(C)cc(C)nc3n2)n1N | 0% (inactive)
CC(c1ccco1)N(C(=O)c1ccc(S(=O)(=O)N2CCCCC2)cc1)c1ccccn1 (stereo not given) | 2% (inactive)
O=C(Nc1nnc(-c2ccc(Cl)cc2)o1)C1CCCCC1 | 0% (inactive)
CCCOc1ccc(C2C(C(=O)OC)=CN(CCOC)C=C2C(=O)OC)cc1 | 1% (inactive)
COC(=O)C1=C(C)n2nnnc2NC1c1ccc(Cl)cc1 (stereo not given) | 2% (inactive)
CCOC(=O)c1c(C)c(C(=O)NCCN2CCOCC2)c(C)n1C | 4% (inactive)
CC(=O)Nc1ccc(S(=O)(=O)N2CCN(Cc3ccncc3)CC2)cc1 | 8% (inactive)
Cc1cc(/C=N\O)c(C)n1-c1ccncc1 | 0% (inactive)
COc1ccc(OCCSc2nc3ccccc3n2CC(=O)O)cc1 | 2% (inactive)
CCc1c(C)nc2ncnn2c1NCCc1ccc(OC)c(OC)c1 | 0% (inactive)
CN(C)c1ccc(NC(=O)CSCc2nc3c(nnn3Cc3ccc(F)cc3)c(=O)[nH]2)cc1 | 3% (inactive)
CCOc1ccccc1Nc1nnc(SCC(=O)N2CCCC2)s1 | 0% (inactive)
CN(C)/C=C1\N=C(c2ccc(Cl)cc2Cl)OC1=O | 0% (inactive)
Cc1sc2ncn3ncnc3c2c1C | 0% (inactive)
N#CCC(=O)Nc1ncn(Cc2ccccc2Cl)n1 | 0% (inactive)
O=C(c1cnn2c(C(F)(F)F)cc(-c3ccco3)nc12)N1CCc2ccccc2C1 | 3% (inactive)
Oc1c(I)cc(Cl)c2cccnc12 | 4% (inactive)

SMILES | inhibition
Nc1sccc1C(=O)c1ccc(Cl)cc1 | 0% (inactive)
COCCNC(=O)c1c(N)n(CCC2=CCCCC2)c2nc3ccccc3nc12 | 0% (inactive)
CC(C)CCNC(=O)NC(=O)CSc1nnc(-c2ccccc2Br)o1 | 1% (inactive)
O=C(O)C1CCCN1C(=O)c1cccs1 (stereo not given) | 7% (inactive)
c1cncc(C2Nc3ccccc3-c3nc4ccccc4n32)c1 (stereo not given) | 7% (inactive)
CN(C)c1ccc(CNn2cnnc2)cc1 | 2% (inactive)
COc1cc(CN2CCSCC2)cc(OC)c1OC | 0% (inactive)
O=C(CCN1CCOCC1)Nc1ccc2c(c1)CCC2 | 4% (inactive)
CCc1n[nH]c2c1C(=O)CC(C)(C)C2 | 2% (inactive)
CC(=O)Nc1ccc(S(=O)(=O)N2CCN(c3cc(C)nc4ccccc34)CC2)cc1 | 5% (inactive)
CN(C)CCN1C(=O)C(O)=C(C(=O)c2cc3ccccc3o2)C1c1ccc(N(C)C)cc1 (stereo not given) | 0% (inactive)
CCOC(=O)N1CCC(N2C(=O)c3ccc(C(=O)NCc4ccco4)cc3C2=O)CC1 | 2% (inactive)
Cc1c(C(=O)OC(C)C)[nH]c2c1C(=O)CCC2 | 0% (inactive)
CN(C)C(CNc1nnnn1-c1ccccc1)c1ccco1 (stereo not given) | 2% (inactive)
CC(=O)Nc1cccc(NC(=O)CSc2nnnn2C)c1 | 0% (inactive)
CCN(CC)CCNC(=O)c1ccc(NC(C)=O)cc1 | 0% (inactive)
C=CCSc1nc2c(c(=O)[nH]c(=O)n2C)n1CC | 2% (inactive)
CC(=O)OC(C(=O)NCc1ccco1)c1cccnc1 (stereo not given) | 0% (inactive)
COc1ccc(S(=O)(=O)NCc2ccc(C(=O)O)cc2)cc1 | 0% (inactive)
O=C1C2C3C=CC(C3)C2C(=O)N1Cc1ccccc1 (stereo not given) | 6% (inactive)
